{"source": "ChEMBL document CHEMBL3988442", "about": "“University of Dundee, Small-Polar-MMV Screening Library” (2021)", "note": "The whole screen tested about 48,000 compounds, of which about 13,000 (27%) showed an effect of 50% or more. Some of the results follow.", "data": [{"tested_on": "Wolbachia pipientis", "assay": "Anti-Wolbachia Cell-Based Screen", "format": "functional", "design": "scale not given: in the data most compounds retested in dose-response had high values", "details": "5 µM", "units": {"Percent Effect": "%"}, "values": [{"smiles": "CCn1nc2c(cc1=O)CN(Cc1ccc(-n3cccn3)cc1)CC2", "Percent Effect": 7.019}, {"smiles": "COc1ccccc1C(=O)Nc1c(F)c(C(=O)NCCC(C)C)nn1C", "Percent Effect": 138.9}, {"smiles": "CN(CCCc1cc(-c2ccc(F)cc2)n[nH]1)C(=O)CCn1cncn1", "Percent Effect": -5.05}, {"smiles": "Cc1csc2c(N3CCC(NCCCc4ccncc4)CC3)ncnc12", "Percent Effect": -7.721}, {"smiles": "Cc1ccc(N2CCCc3sc(C(=O)NCc4cccnc4)nc32)nn1", "Percent Effect": 10.28}, {"smiles": "CCN(Cc1noc(C(C)C)n1)Cc1ccc(C#N)cc1F", "Percent Effect": 13.78}, {"smiles": "Cc1ccc(CN2CC(C(=O)N3CCCC3)C3(CCOCC3)C2)s1.O=C(O)C(F)(F)F", "note": "(stereo unspecified)", "Percent Effect": -16.58}, {"smiles": "CC(C)(CNC(=O)C1CCCN1S(C)(=O)=O)N1CCOCC1", "note": "(stereo unspecified)", "Percent Effect": 0.9982}, {"smiles": "Cc1cc(C)c2cc(CNCCCN3CCOCC3)c(=O)[nH]c2c1", "Percent Effect": 97.61}, {"smiles": "COc1nc(C)ccc1CNC(=O)NC(C)Cc1c(C)nn(C)c1C", "note": "(stereo unspecified)", "Percent Effect": -7.556}, {"smiles": "CCO[C@@H]1CC[C@H]2[C@H]1OCCN2S(=O)(=O)c1cn(C)cn1", "Percent Effect": -10.77}, {"smiles": "COc1ccc(CCC(=O)NCc2cc(C)on2)cc1", "Percent Effect": 0.6679}, {"smiles": "CCCNC(=O)CNc1cc(C(=O)N2CCSCC2)ccc1C", "Percent Effect": -10.89}, {"smiles": "COCC(=O)N[C@H](C)c1onc(-c2ccc(Cl)cc2)c1C(=O)O", "Percent Effect": -3.63}, {"smiles": "CN(Cc1cc(Br)cn1C)C(=O)Cc1cccnc1", "Percent Effect": -0.2173}, {"smiles": "CCc1ccc2c(c1)C(CCNC(=O)c1sccc1C)C(=O)N2", "note": "(stereo unspecified)", "Percent Effect": -0.3397}, {"smiles": "Cc1ccc(C)c(OC(C)C(=O)NCc2cccnc2)c1", "note": "(stereo unspecified)", "Percent Effect": -19.9}, {"smiles": "O=C(c1cnn2c1OCCC2)N1CCN(C(=O)C2CCCO2)CC1", "note": "(stereo unspecified)", "Percent Effect": 101.5}, {"smiles": "Cc1n[nH]c(C)c1Sc1ccccc1NC(=O)N1CCCC(C(N)=O)C1", "note": "(stereo unspecified)", "Percent Effect": -0.33}, {"smiles": "Cc1cccc(OCC(=O)NS(=O)(=O)Cc2ccccc2)c1", "Percent Effect": 1.498}, {"smiles": "CN(C)c1ncc(-c2ccc(NC(=O)[C@@H]3CCCCN3)cc2)cn1", "Percent Effect": 109.4}, {"smiles": "Cc1ncc(CNC2CCCN(Cc3noc(C4CC4)n3)C2)s1", "note": "(stereo unspecified)", "Percent Effect": -12.11}, {"smiles": "Cc1ccc(OCC(O)CNC(=O)C2(c3ccc(F)cc3)CC2)cc1", "note": "(stereo unspecified)", "Percent Effect": -8.798}, {"smiles": "N#Cc1ccc(F)c(CN(CC(=O)N2CCCC2)CC2CCCO2)c1", "note": "(stereo unspecified)", "Percent Effect": -8.762}, {"smiles": "CN(C)C(=O)C1CN(Cc2cscn2)CCN(S(C)(=O)=O)C1", "note": "(stereo unspecified)", "Percent Effect": 29.17}, {"smiles": "O=C(COCC1CC1)N1CCCC(n2ccnc2)C1", "note": "(stereo unspecified)", "Percent Effect": 8.162}, {"smiles": "Cc1ncc(C)c(N2CCC(Cc3ccc(Cl)cc3)(C(=O)O)CC2)n1", "Percent Effect": -13.5}, {"smiles": "O=C(c1ccc(OCC2CC2)nc1)N1CCCC(n2ccnc2)C1", "note": "(stereo unspecified)", "Percent Effect": -1.875}, {"smiles": "COc1ccc(NC(=O)C2OC(c3cccs3)=NN2C(C)=O)cc1OC", "note": "(stereo unspecified)", "Percent Effect": 133.2}, {"smiles": "O=C(O)C(F)(F)F.O=C1CC(c2ccncc2)C2(CCN(C(=O)NC3CC3)CC2)N1", "note": "(stereo unspecified)", "Percent Effect": -11.64}, {"smiles": "O=C(Nc1ccccc1)N1CCn2c(nnc2C2CCCN2)C1", "note": "(stereo unspecified)", "Percent Effect": 106.2}, {"smiles": "CC(C)c1nnc2n1CCN(C(=O)c1cnc(C3CC3)s1)C2", "Percent Effect": -14.42}, {"smiles": "Cc1cc(C)n(C2CCCN(C(=O)C3=NN(C)C(=O)CC3)C2)n1", "note": "(stereo unspecified)", "Percent Effect": -1.412}, {"smiles": "CC(Oc1ccccc1C(F)(F)F)C(=O)NCC(N)=O", "note": "(stereo unspecified)", "Percent Effect": -1.247}, {"smiles": "CCOc1ccc(-c2ccc3c(c2)OCO3)cc1C(N)=O", "Percent Effect": -6.962}, {"smiles": "COc1ccc(C)cc1CN1CCC(c2cc3ncccc3cn2)CC1.Cl", "Percent Effect": 107}, {"smiles": "COc1ccc(N(C(=O)c2ccccn2)C(C)C)cc1F", "Percent Effect": 1.663}, {"smiles": "Cc1ncc2c(n1)CN(Cc1nnc(Cc3ccccc3)o1)CC2", "Percent Effect": 5.635}, {"smiles": "Cc1nc2c(c(NC3CC3)n1)CCN(C(=O)C1(C#N)CC1)CC2", "Percent Effect": -9.329}, {"smiles": "Cn1ccnc1CN1CCc2ncnc(N3CCCC(C#N)C3)c2CC1", "note": "(stereo unspecified)", "Percent Effect": 91.92}, {"smiles": "C1CN(CCN2CCOCC2)CCN1", "Percent Effect": 96.42}, {"smiles": "COCC1CN(C(=O)Nc2ccc(Cl)cc2Cl)CCO1", "note": "(stereo unspecified)", "Percent Effect": -1.722}, {"smiles": "O=C1NCC2(CCCN(C(=O)Nc3ccc4occc4c3)CC2)O1", "note": "(stereo unspecified)", "Percent Effect": -22.41}, {"smiles": "Cc1nc(NC(=O)c2nn(-c3ccc(F)cc3C)cc2O)n[nH]1", "Percent Effect": 158.1}, {"smiles": "COCC(=O)N1Cc2nccn2CC(Cn2ncccc2=O)C1", "note": "(stereo unspecified)", "Percent Effect": 110.2}, {"smiles": "COCCN1CCCn2c(nc(CNC(=O)COC)cc2=O)C1.O=C(O)C(F)(F)F", "Percent Effect": 101.5}, {"smiles": "Cc1cccc(CN2CCC(n3cc(CCO)nn3)CC2)c1C", "Percent Effect": 4.105}, {"smiles": "Cn1nc(CNC(=O)c2ccc3c(c2)OCO3)c2c1CCOC2", "Percent Effect": 123.8}, {"smiles": "Cc1ccsc1[C@@H]1CCN(C(=O)CCc2n[nH]c(C)c2C)C[C@H]1O", "Percent Effect": 6.25}, {"smiles": "CN1C[C@@H](n2cnc(-c3ccccc3)c2-c2ccccn2)C[C@H]1C(=O)O", "Percent Effect": -24.01}, {"smiles": "CCCN1CCC(Cc2nn3c(C(C)C)nnc3s2)CC1", "Percent Effect": -24.84}, {"smiles": "CSc1nccc(NCC2CNCCO2)n1", "note": "(stereo unspecified)", "Percent Effect": 3.575}, {"smiles": "O=C(Cc1cccs1)NCC1Cn2nnc(-c3ccoc3)c2CO1", "note": "(stereo unspecified)", "Percent Effect": 6.925}, {"smiles": "O=C(O)c1ccccc1-c1c(-c2ccccc2)ncn1CC1CCCO1", "note": "(stereo unspecified)", "Percent Effect": -2.227}, {"smiles": "CCOc1cc([C@H]2N[C@@H](c3nc(C)cs3)Cc3ccsc32)ccc1OC", "Percent Effect": 131.4}, {"smiles": "COCCn1cc(NC(=O)C(C)CCc2ccccc2F)ccc1=O", "note": "(stereo unspecified)", "Percent Effect": -6.604}, {"smiles": "Fc1cccc(Cl)c1CN1CCn2c(nnc2C2CC2)C1", "Percent Effect": -25.63}, {"smiles": "CN(C)C(=O)COC1COC2(CCN(CC3CC3)CC2)C1.O=C(O)C(F)(F)F", "note": "(stereo unspecified)", "Percent Effect": -29.66}, {"smiles": "O=C(C1CCCCC1)N1CCC2(COc3ncccc3S(=O)(=O)N2)C1", "note": "(stereo unspecified)", "Percent Effect": 116.2}, {"smiles": "Cc1cc(NC(=O)CN2CCN(c3nccs3)C(C)C2)n(C)n1", "note": "(stereo unspecified)", "Percent Effect": -9.576}, {"smiles": "Cn1cc(-c2csc(N3CCN(C(=O)OC(C)(C)C)CC3)n2)cn1", "Percent Effect": 8.816}, {"smiles": "Cc1cc(C)n(C2CCCN(C(=O)c3ccc(N(C)C)nc3)C2)n1", "note": "(stereo unspecified)", "Percent Effect": 99.92}, {"smiles": "CC(C)=CCC1(CO)CCCN(Cc2cnc(N3CCOCC3)nc2)C1", "note": "(stereo unspecified)", "Percent Effect": -21.22}, {"smiles": "CCN1CCCC1CNCc1cc2cc(C)c(C)cc2[nH]c1=O", "note": "(stereo unspecified)", "Percent Effect": 108.5}, {"smiles": "CC1(C)CN(Cc2cc(C3CCCCC3)no2)CC[C@]1(C)O", "Percent Effect": 3.04}, {"smiles": "COCCN1CC2(CCCN(C(=O)NCc3ccccc3)C2)CCC1=O", "note": "(stereo unspecified)", "Percent Effect": -41.75}, {"smiles": "Cc1nnc(CN(Cc2ccccc2C(F)(F)F)C2CC2)o1", "Percent Effect": -10.33}, {"smiles": "COCCCC(=O)N1CCC(Nc2cccnn2)CC1", "Percent Effect": 100.5}, {"smiles": "Cc1csc(N2CCN(C(=O)CCc3ccccn3)CC2)n1", "Percent Effect": 1.737}, {"smiles": "CC(C)CNC(=O)c1ccc(NC(=O)NC2CC2)cc1Cl", "Percent Effect": -3.361}, {"smiles": "COCC1CN(Cc2ccc(C)o2)Cc2ncn(CC3CC3)c21", "note": "(stereo unspecified)", "Percent Effect": 4.542}, {"smiles": "Cc1occc1C(=O)N1CCCC1c1ccc(C(=O)N2CCOCC2)s1", "note": "(stereo unspecified)", "Percent Effect": 1.721}, {"smiles": "CCN(C(=O)COC)C(c1cccnc1)c1ccc2c(c1)CCO2", "note": "(stereo unspecified)", "Percent Effect": 2.856}, {"smiles": "O=C(NCc1cnc2n1CCN(CC1CC1)C2)C1CC1.O=C(O)C(F)(F)F", "Percent Effect": 80.69}, {"smiles": "CNC(=O)COc1nc(C(C)(C)C)no1", "Percent Effect": -5.111}, {"smiles": "CS(=O)(=O)NCCCN1CCCCC1c1cc2ccccc2[nH]1", "note": "(stereo unspecified)", "Percent Effect": 5.136}, {"smiles": "CCn1c(CN2CCN(CC(N)=O)CC2)nc2c(F)cccc21", "Percent Effect": -7.265}, {"smiles": "CCCn1nc(C(=O)NCCc2nnc3n2CCC3)ccc1=O", "Percent Effect": 5.324}, {"smiles": "Cn1ccnc1CN1CCCC(CCc2ccc(F)c(F)c2)C1", "note": "(stereo unspecified)", "Percent Effect": 5.156}, {"smiles": "Cn1cnc(S(=O)(=O)N2CCO[C@H]3[C@H](OCC4CC4)CC[C@@H]32)c1", "Percent Effect": -0.8778}, {"smiles": "CSCCCNC(=O)Nc1cccc(-c2nccn2C)c1", "Percent Effect": 3.955}, {"smiles": "CC(C)c1nc(S(=O)(=O)Nc2ccnn2C2CCCC2)c[nH]1", "Percent Effect": -16.48}, {"smiles": "c1ccc(-n2ccc(CN3CCCCC3Cn3cncn3)n2)cc1", "note": "(stereo unspecified)", "Percent Effect": 140.8}, {"smiles": "O=C(NCc1ccccc1CN1CCC(O)CC1)Nc1cccnc1", "Percent Effect": -0.5671}, {"smiles": "CN(C)CCNC(=O)c1cc2n(n1)CCN(C(=O)CC(C)(C)C)C2", "Percent Effect": 4.361}, {"smiles": "c1cncc(CNc2cccc(OCCN3CCCCC3)c2)c1", "Percent Effect": 1.449}, {"smiles": "CCCN1CCC(N2CCN(c3cc(C)nc(COC)n3)CC2)CC1", "Percent Effect": -8.34}, {"smiles": "Cc1noc(C)c1CNC(C(=O)N1CCOCC1)C(C)C", "note": "(stereo unspecified)", "Percent Effect": 6.768}, {"smiles": "COc1ccc(C(=O)N2CCN(c3cc(CCN)nc(C)n3)CC2)cc1", "Percent Effect": -1.227}, {"smiles": "Cc1nsc(N2CCN(C(=O)Nc3ccc4[nH]ccc4c3)CC2)n1", "Percent Effect": 0.5995}, {"smiles": "CC(C)C(=O)NCc1ccc(N(C)C)cc1", "Percent Effect": 131.8}, {"smiles": "COc1ccc(C)cc1S(=O)(=O)NCC(c1cccn1C)N(C)C", "note": "(stereo unspecified)", "Percent Effect": 4.095}, {"smiles": "Cc1ccc(NC2CCN(C(=O)Cc3cccs3)CC2)nn1", "Percent Effect": 103.9}, {"smiles": "Cc1nc(CN2CCCN(CC(=O)Nc3ccncc3)CC2)no1", "Percent Effect": -12.37}, {"smiles": "c1ccc(-c2nc3c(c(NCCn4cccc4)n2)CCNCC3)nc1", "Percent Effect": -2.581}, {"smiles": "CCSc1cc(C(=O)NCCC(=O)Nc2ccccn2)ccn1", "Percent Effect": -16.79}]}]}
